# In the supplement of paper PMC6555819:
# What was measured:
# Assay in all cases: PBM binding z-score (relative to random genomic background probes); higher = stronger binding; sequences stand for … in GC…GCGATTGACAGCGTAGAATGAAGG
# [1] = system: FXR:RXRa (NR concentration 270 nM, RXRa partner concentration 90 nM)
# Outline: (§1)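 Random background probes are the reference for binding z-scores. These scores derive from regression-normalized fluorescence on custom Agilent 4×180K protein-binding microarrays incubated 1 h with ligand-free nuclear receptor dimers. Binding was detected with antibodies against each partner (one per run).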
# [2] = system: LXRa:RXRa (NR concentration 270 nM, RXRa partner concentration 90 nM)
# Outline: as §1
# [3] = system: LXRa homodimer (NR concentration 270 nM)
# Outline: as §1
# [4] = system: LXRb:RXRa (NR concentration 270 nM, RXRa partner concentration 90 nM)
# Outline: as §1
# [5] = system: LXRb homodimer (NR concentration 270 nM)
# Outline: as §1
# [6] = system: PPARa:RXRa (NR concentration 270 nM, RXRa partner concentration 90 nM)
# Outline: as §1
# [7] = system: PPARg:RXRa (NR concentration 180 nM, RXRa partner concentration 90 nM)
# Outline: as §1
# [8] = system: PPARg:RXRa 270nM:90nM, anti-RXR (NR concentration 270 nM, RXRa partner concentration 90 nM)
# Outline: as §1
# [9] = system: PPARg:RXRa 30nM:10nM, anti-RXR (NR concentration 30 nM, RXRa partner concentration 10 nM)
# Outline: as §1
# [10] = system: PPARg:RXRa 90nM:30nM, anti-RXR (NR concentration 90 nM, RXRa partner concentration 30 nM)
# Outline: as §1
# [11] = system: PPARg:RXRa DBDmut IVT, anti-RXR (DBD mutation: RXRa K156A/R161A, NR concentration 270 nM, RXRa partner concentration 90 nM)
# Outline: as §1
# [12] = system: PPARg:RXRa IVT, anti-PPARg (NR concentration 270 nM, RXRa partner concentration 90 nM)
# Outline: as §1
# [13] = system: PPARg DBDmut:RXRa IVT, anti-PPARg (DBD mutation: PPARg1 K132A/R137A, NR concentration 270 nM, RXRa partner concentration 90 nM)
# Outline: as §1
# [14] = system: PPARg DBDmut IVT, anti-PPARg (DBD mutation: PPARg1 K132A/R137A, NR concentration 270 nM)
# Outline: as §1
# [15] = system: PPARg homodimer (NR concentration 180 nM)
# Outline: as §1
# [16] = system: PXR:RXRa (NR concentration 270 nM, RXRa partner concentration 90 nM)
# Outline: as §1
# [17] = system: PXR homodimer (NR concentration 270 nM)
# Outline: as §1
# [18] = system: RARa:RXR (NR concentration 270 nM, RXRa partner concentration 90 nM)
# Outline: as §1
# [19] = system: RARa homodimer (NR concentration 270 nM)
# Outline: as §1
# [20] = system: RARb:RXRa (NR concentration 270 nM, RXRa partner concentration 90 nM)
# Outline: as §1
Sequence,PBM binding z-score [1],PBM binding z-score [2],PBM binding z-score [3],PBM binding z-score [4],PBM binding z-score [5],PBM binding z-score [6],PBM binding z-score [7],PBM binding z-score [8],PBM binding z-score [9],PBM binding z-score [10],PBM binding z-score [11],PBM binding z-score [12],PBM binding z-score [13],PBM binding z-score [14],PBM binding z-score [15],PBM binding z-score [16],PBM binding z-score [17],PBM binding z-score [18],PBM binding z-score [19],PBM binding z-score [20]
TCTACTAGGTCAGTTGGTCAGCTAACGAGCTGCC,1.67,1.12,-0.0574,0.857,1.06,2.61,4.64,4.2,3.87,4.08,6.44,6.43,1.78,0.835,1.78,0.537,-0.418,0.904,0.501,3.46
ATCTCAAGGTAAAAGTTCAGTGAATCCCGAGGAT,1.18,1.66,1.12,0.879,0.539,3.08,3.54,4.49,2.83,4.24,-0.133,1.48,0.958,1.4,0.853,2.03,1.43,2.15,0.0495,2.62
GTACCAAGGTGAAAAGGTCGTTGATGAGTAGGCG,2.32,1.94,0.42,1.99,-0.22,3.63,2.62,3.36,1.38,2.94,1.77,2.85,0.246,-0.0504,2.35,2.73,0.862,3.71,0.82,3.35
TCATATAGGTAATACACGTGAAAGTCGGCATCTA,1.26,0.929,0.413,1.06,0.455,1.13,1.1,2.03,3.93,2.92,3.9,2.2,1.1,1.42,1.33,0.683,0.547,0.919,1.56,0.414
TGTAGTTGGTCAAAGGTCACACACTCGAAATGCG,5.82,5.9,3.8,5.42,1.98,6.69,11,9.78,10.1,11.7,1.7,6.41,2.33,2.58,5.57,6.06,1.72,7.38,3.74,4.86
TCTGCTAGTTCAGTTGGTCAGCTAACGAGCTGCC,-0.661,-0.0879,-0.708,-0.52,0.193,0.1,-1.03,0.545,1.27,0.794,0.762,0.394,-0.505,-0.636,-1.77,-0.0751,-0.641,-0.244,-1.61,0.778
TCATATAGGCAAAGGTGAAAGTCGAACGATATGA,0.772,1.05,-0.253,1.07,-0.302,2.98,3.35,4.39,3.88,4.56,2.2,2.33,0.797,0.292,0.811,1.04,0.14,2.02,0.326,1.74
CCTAGCAGGACAGGGTCACTCAAGCATTTCGCTT,2.28,1.99,-0.28,2.4,-0.799,3.41,0.993,1.68,-0.413,0.404,0.172,1.08,-2.12,-1.5,1.08,2.84,0.281,3.62,0.381,2.57
TGAATGAGGTTATAAGATCAGGGAGCGTTGCAAA,1.22,1.19,-0.626,0.707,-0.471,2.63,1.63,1.91,0.643,1.55,0.796,1.56,0.774,-0.572,0.0916,0.406,-0.17,0.968,-0.286,1.03
CCTACTGGGCCATTCAGAGGTCATTTATCATATG,2.65,4.36,8.31,4.14,1.15,3.75,2.29,2.85,0.841,1.78,3.98,4.38,1.61,0.342,2.27,4.91,2.24,4.44,0.704,2.79
ACTATTAGTTGACTGAGGGCAACCGATACGACGC,0.492,0.678,0.199,0.459,0.656,0.506,0.804,0.0428,0.173,0.117,0.524,0.702,1.12,0.733,0.7,1.06,1.3,0.779,0.713,1.41
GATGCTAGGTCAGGTTGGTCAGCTAACGGGTACG,1.5,1.03,-0.12,0.742,0.041,1.66,0.776,0.805,-0.511,0.0836,1.91,2.23,-0.346,-0.425,1.67,0.452,0.0675,0.755,-0.108,3.46
GATACAGGGGCAGCTAGAGGCCAGAGTATGGAAA,0.0694,0.017,-0.177,0.453,-0.405,0.26,0.483,0.296,-0.0735,-0.078,0.509,0.442,-0.18,-0.917,-0.0981,-0.0351,-0.216,-0.106,-0.394,1.57
AGAATGAGGTTATTAAGATCAGGCAATTGCGGTC,1.46,1.36,0.308,1.11,-0.00931,2.58,1.42,1.73,0.485,1.18,2.95,2.56,0.272,0.448,0.366,1.2,0.322,1.47,0.167,1.33
GCAGACAGGTGAAAAGCAGGTAACTCAGGGTGGC,-0.224,-0.0671,-0.495,-0.319,-0.696,0.507,0.376,0.014,-0.488,-0.253,0.172,0.778,-0.581,-1.28,-0.799,-0.441,-0.329,0.143,-0.401,0.42
CCCAGTAGGTTATGGGGCATTCAGGCAACGGTGA,0.192,0.622,-0.205,-0.0107,-0.618,2.63,5.2,5.47,4.14,5.66,3.64,4.66,-0.461,-0.268,0.645,-0.0768,-0.414,0.112,-0.0462,0.967
TATAGTTGGTCACGGAGGTCACACACGACGGGTA,3.47,3.92,3.29,3.47,1.25,4.09,4.49,3.8,1.92,3.19,1.03,4.52,1.35,2.08,2.56,4.66,1.06,4.48,1.98,4.09
ATACCAAGGTGATCGTGAGGTCGTCGATACTAAC,1.46,1.08,0.311,0.992,-0.191,1.75,0.672,0.691,0.0309,0.54,0.722,1.25,0.727,0.964,0.798,2.36,0.524,1.84,0.592,1.3
TGTCAAAGTTCAAGGGTAACGTAAGTATCCACAC,6.24,6.1,3.43,3.73,0.957,5.25,8.36,7.5,5.26,7.05,-0.0175,4.63,1.78,1.04,2.41,4.83,2.3,4.95,0.926,5.05
CCTAGTTCGTCAGGAGGTCACACACCGGATATGA,3.66,4.1,2.37,3.64,1.22,4.28,2.29,3.03,1.04,2.19,1.04,2.38,0.424,0.947,5.39,5.2,2.66,5.34,2.32,3.76
TCAGACAGGTGAAGGTAACTCACGTACGCAGTCG,0.8,2.26,-0.278,0.983,-0.343,1.2,0.954,2.09,3.55,2.75,2.67,1.17,0.022,-0.274,0.847,0.479,-0.00874,0.651,0.536,1.07
CCGACTGGGGCATAAGGTTGCCATAAGCCAGCCC,-0.333,-0.188,-0.75,-0.498,-1.17,0.636,0.999,1.81,-0.189,1.12,2.51,2.07,-0.622,-1.53,-0.22,-0.532,-0.499,0.0769,-0.329,0.569
TCTATTTGTTGAAGGGCAACCGACGAGTCCGTTT,0.938,1.22,0.754,0.891,1.45,0.93,0.0466,2.21,3.99,3.24,2.54,1.08,1.34,1.56,1.38,1,1.16,0.596,2.02,1.68
ACATGTAGGTTATCGGGTCATTCAGTTTGCGCAT,3.45,3.33,1.98,3.33,1.7,4.49,6.1,5.23,2.59,4.9,6.89,6.82,3.46,3.12,5.01,4.02,6.61,3.88,2.25,2.61
GCGACTGGGGCATCAGCAGATTACCATAACTTAA,-0.359,-0.612,-0.401,0.0496,-0.549,0.511,1.02,0.488,-0.24,0.0962,4,2.69,0.0111,-0.326,-0.0673,-0.385,-0.328,-0.267,0.336,0.39
ATATGTAGGTTAGCGGGTCATTCAGTTTGCGCAT,2.01,2.27,0.947,2.45,0.826,4.33,6.81,5.6,3.1,5.16,7.62,7.02,2.14,1.79,2.58,3.07,5.07,2.89,1.16,2.31
CCTCCAAGGTCAAGGTCAGTGAAAGAGACTCGAA,7.8,5.56,1.22,4.56,0.877,5.99,6.15,6.06,2.76,4.75,2.84,4.47,0.309,-0.405,3.87,4.83,1.54,5.14,2.11,5.8
CAGCCTAGGTCAGGGACAGTATAGGAGGAACGTT,1.72,1.1,-0.189,0.879,-0.664,2.34,1.26,1.07,0.251,0.563,1.29,1.68,-0.599,-0.73,0.801,0.546,-0.219,1.22,0.00135,3.4
